# Test results from publication PMC5540273 (PLoS ONE, 2017).
# How the values were obtained:
# Conditions in all cases: concentration: 1 μM, replicates: in singlicate; n = 1
# PIP5K1A = tested on: PIP5K1A
# PIP5K1C = tested on: PIP5K1C
# PIP5K2B = tested on: PIP5K2B
# PIP5K2C = tested on: T1, PIP5K2C
# T1 construct: gene PIP4K2C
# PKAC-alpha = tested on: T2, PKAC-alpha
# T2 construct: gene PRKACA
# PKAC-beta = tested on: T3, PKAC-beta
# T3 construct: gene PRKACB
# PKMYT1 = tested on: PKMYT1
# PKN1 = tested on: PKN1
# PKN2 = tested on: PKN2
# PLK1 = tested on: PLK1
# PLK2 = tested on: PLK2
# PLK3 = tested on: PLK3
# PLK4 = tested on: PLK4
# PRKCD = tested on: PRKCD
# PRKCE = tested on: PRKCE
# PRKCH = tested on: PRKCH
# PRKCI = tested on: PRKCI
# PRKCQ = tested on: PRKCQ
# PRKD1 = tested on: PRKD1
# PRKD2 = tested on: PRKD2
# 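Also: KINOMEscan kinase panel screen.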
Compound,%Inh (PIP5K1A) [%],%Inh (PIP5K1C) [%],%Inh (PIP5K2B) [%],%Inh (PIP5K2C) [%],%Inh (PKAC-alpha) [%],%Inh (PKAC-beta) [%],%Inh (PKMYT1) [%],%Inh (PKN1) [%],%Inh (PKN2) [%],%Inh (PLK1) [%],%Inh (PLK2) [%],%Inh (PLK3) [%],%Inh (PLK4) [%],%Inh (PRKCD) [%],%Inh (PRKCE) [%],%Inh (PRKCH) [%],%Inh (PRKCI) [%],%Inh (PRKCQ) [%],%Inh (PRKD1) [%],%Inh (PRKD2) [%]
COc1cc(Nc2nccc(-c3c(-c4cccc(NC(=O)c5c(F)cccc5F)c4)nn4ncccc34)n2)cc(OC)c1OC [GSK327238],0,19,20,93.9,44,47,8,62,13,12,68,92.7,44,79,14,67,9,90.2,6,14
CCc1ccc(-c2ccc3c(c2)-c2c(cnn2C)S(=O)(=O)N3C)cc1,0,24,0,77,0,12,30,2,0,0,4,2,14,0,17,0,2,23,0,14
Cc1ccc(S(=O)(=O)Nc2ccc(Nc3nccc(Nc4cccc5[nH]ncc45)n3)cc2)cc1 [GSK581271],0,31,13,57,0,0,15,22,0,0,0,0,1,0,0,0,7,0,0,0
CSc1cccc2c(-c3ccncn3)c(-c3ccc(F)cc3)nn12 [GW514786],0,47,8,8,14,36,6,0,0,7,40,0,2,0,11,6,5,19,0,2
Oc1cc(Nc2ccnc3cc(I)ccc23)ccc1F [GW552771],8,13,0,30,0,0,0,19,0,0,0,0,0,0,3,13,30,0,45,30
CC(C)c1nc(-c2cccc(NS(=O)(=O)c3c(F)cccc3F)c2F)c(-c2ccnc(Nc3ccc(N4CCOCC4)nc3)n2)s1 [GSK2008607],0,45,0,87,0,0,24,6,0,0,0,4,100,0,0,22,36,18,93.8,99.2
Cc1ccc(C)c(NC(=O)NC2CCN(c3ccnc(Nc4ccc(F)cc4)n3)C2)c1 (centres unmarked) [GSK1379720],0,65,38,47,0,0,5,0,0,0,0,0,0,0,15,0,13,0,0,0
O=C(Nc1n[nH]c2nc(-c3ccc(O)cc3)ccc12)C1CC1 [SB-710363],21,83,56,0,0,18,0,19,23,0,10,0,30,37,45,19,0,16,0,0
Cl.c1ccc(-c2ccc3c(Nc4ccc5[nH]ncc5c4)ccnc3c2)nc1 [GW440137],18,30,0,55,0,0,0,15,0,0,0,0,7,4,5,0,17,0,3,12
COC(=O)Nc1nc2ccc(Oc3ccc(NC(=O)Nc4cc(C(F)(F)F)ccc4F)cc3)cc2n1C.Cl [GW692089],74,61,22,41,0,0,0,0,11,0,0,30,0,0,20,0,4,0,0,10
